Laboratory results taken from PubChem BioAssay (Tox21).
Records with an inconclusive call do not appear. The source made the active and inactive calls. Unless noted, calls come from the whole dose curve; as a rule, active = well fitted curve in the direction sought with a large enough effect in the repeat runs; inconclusive = weak or mixed curves; inactive = no such curve, though single readings can be large; an effect the other way counts as inactive or inconclusive.

Assays:
[1] = qHTS assay for small molecule agonists of the p53 signaling pathway (AID 651631; calls by dose curve; note: nearly all actives have a fitted effect of over 15% in size)
Summary of the method: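 Quantitative high-throughput format: 4,000 p53RE-bla HCT-116 cells/well, 5 h pre-incubation, 16 h compound exposure at 37 °C, 2 h room-temperature substrate step, fluorescence intensity measured.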

[2] = qHTS assay for small molecules that induce genotoxicity in human embryonic kidney cells expressing luciferase-tagged ATAD5 (AID 651632); note: nearly all actives have a fitted effect of over 15% in size
Summary of the method: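 Cells were seeded at 2,000 per well, dosed with compound, and incubated 16 hr at 37C in 5% CO2. Luciferase activity was then quantified after a 30 min room-temperature incubation with Amplite.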

[3] = qHTS assay for small molecule agonists of the p53 signaling pathway - cell viability (AID 651633; calls by dose curve;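 note: p53RE-bla HCT reporter cells with a stable beta-lactamase p53 reporter; series mostly up to about 83 µM; nearly all actives have a fitted effect of over 30% in size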)
Summary of the method: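 Viability counter-read: CellTiter-Glo luminescence (30 min, room temperature) in the same p53RE-bla plates. These plates had been exposed to compounds for 16 h at 37 C.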

[4] = qHTS assay for small molecules that induce genotoxicity in human embryonic kidney cells expressing luciferase-tagged ATAD5 - cell viability (AID 651634; calls by dose curve; note: nearly all actives have a fitted effect of over 25% in size)
Summary of the method: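 Cells (HEK293T, luciferase-tagged ATAD5) are seeded at 2,000 per well, dosed with compound or DMSO vehicle, and incubated 15.5 hr at 37C and 5% CO2. CellTiter-Fluor is added for 30 min before fluorescence is measured.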

[5] = qHTS assay for small molecule disruptors of the mitochondrial membrane potential - cell viability (AID 720634; calls by dose curve;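 note: human HepG2 liver cancer cells; series mostly up to about 83 µM; nearly all actives have a fitted effect of over 20% in size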)
Summary of the method: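 Cytotoxicity was measured by ATP quantitation in HepG2 wells that had first been treated with compound for 1 hr and stained with m-MPI dye; CellTiter-Glo incubation was 30 min at room temperature.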

[6] = qHTS assay to test for compound auto fluorescence at 590 nm (red) in HepG2 cells (AID 720674)
Summary of the method: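 Red autofluorescence (Ex/Em 540/590 nm, Rose Bengal sodium equivalents) was measured in HepG2 cells, 2,000 per well in MEM plus 10% FBS, plated overnight at 37 C. Readings were taken 1 hr after adding 23 nL compound or DMSO, at 37 C and 5% CO2.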

[7] = qHTS assay to test for compound auto fluorescence at 535 nm (green) in HepG2 cells (AID 720675)
[8] = qHTS assay to test for compound auto fluorescence at 460 nm (blue) in HEK293 cells (AID 720678)
Summary of the method: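 Auto fluorescence in the blue band was quantified as triamterene equivalency. HEK293 cells were seeded at 2,000/well, dosed after a 4-5 hr attachment, and kept overnight at 37C before the 405/460 nm reading.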

[9] = qHTS assay to test for compound auto fluorescence at 590 nm (red) in HEK293 cells (AID 720679)
Summary of the method: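 Autofluorescence equivalency to Rose Bengal sodium, 540/590nm, in HEK293 cells exposed overnight to 23 nL compound per well.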

[10] = qHTS assay to test for compound auto fluorescence at 535 nm (green) in HEK293 cells (AID 720680)
[11] = qHTS assay to test for compound auto fluorescence at 460 nm (blue) in HEK293 cell free culture (AID 720681)
Summary of the method: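 Blue fluorescence (Ex 405/Em 460 nm, triamterene-equivalent) was read immediately after pin transfer of compound or DMSO into medium (DMEM, 10% FBS) without cells.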

[12] = qHTS assay to test for compound auto fluorescence at 535 nm (green) in HEK293 cell free culture (AID 720682)
Summary of the method: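 Measurement is a direct plate read of green fluorescence (485 nm in, 535 nm out) after compound addition to serum-supplemented DMEM lacking cells, with fluorescein used to express intensities.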

[13] = qHTS assay to test for compound auto fluorescence at 590 nm (red) in HEK293 cell free culture (AID 720683)
Summary of the method: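 Red-channel autofluorescence of compounds in culture medium (DMEM, 10% FBS), no cells, measured at 540/590 nm. Rose Bengal sodium is the reference fluorophore for equivalence.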

[14] = qHTS assay to test for compound auto fluorescence at 590 nm (red) in HepG2 cell free culture (AID 720684)
Summary of the method: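 No cells present: MEM + 10% FBS only. Compound pinned in, red label read (540/590 nm). Activity = fluorescence equivalent to Rose Bengal sodium.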

[15] = qHTS assay to test for compound auto fluorescence at 460 nm (blue) in HepG2 cell free culture (AID 720685)
Summary of the method: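 Cell-free plates of MEM plus 10% FBS received 23 nL compound or DMSO vehicle; blue-channel (405/460 nm) intensity scored against triamterene as reference fluorophore.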

[16] = qHTS assay to test for compound auto fluorescence at 535 nm (green) in HepG2 cell free culture (AID 720686)
[17] = qHTS assay to test for compound auto fluorescence at 460 nm (blue) in HepG2 cells (AID 720687)
Summary of the method: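 Blue-channel autofluorescence (Ex/Em 405/460 nm, triamterene-equivalent) was measured after 1 hr compound exposure at 37 C, 5% CO2. Cells were HepG2, plated overnight at 37 C in MEM plus 10% FBS.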

[18] = biological target: Glucocorticoid receptor (Homo sapiens) (UniProt P04150); experiment: qHTS assay to identify small molecule agonists of the glucocorticoid receptor (GR) signaling pathway (AID 720691; active = well fitted activation curve with a large enough effect in the signal ratio in the repeat runs, not every such curve was filed as active; the % refers to the signal ratio)
Chain of Glucocorticoid receptor (Homo sapiens) (P04150 whole entry, looked up): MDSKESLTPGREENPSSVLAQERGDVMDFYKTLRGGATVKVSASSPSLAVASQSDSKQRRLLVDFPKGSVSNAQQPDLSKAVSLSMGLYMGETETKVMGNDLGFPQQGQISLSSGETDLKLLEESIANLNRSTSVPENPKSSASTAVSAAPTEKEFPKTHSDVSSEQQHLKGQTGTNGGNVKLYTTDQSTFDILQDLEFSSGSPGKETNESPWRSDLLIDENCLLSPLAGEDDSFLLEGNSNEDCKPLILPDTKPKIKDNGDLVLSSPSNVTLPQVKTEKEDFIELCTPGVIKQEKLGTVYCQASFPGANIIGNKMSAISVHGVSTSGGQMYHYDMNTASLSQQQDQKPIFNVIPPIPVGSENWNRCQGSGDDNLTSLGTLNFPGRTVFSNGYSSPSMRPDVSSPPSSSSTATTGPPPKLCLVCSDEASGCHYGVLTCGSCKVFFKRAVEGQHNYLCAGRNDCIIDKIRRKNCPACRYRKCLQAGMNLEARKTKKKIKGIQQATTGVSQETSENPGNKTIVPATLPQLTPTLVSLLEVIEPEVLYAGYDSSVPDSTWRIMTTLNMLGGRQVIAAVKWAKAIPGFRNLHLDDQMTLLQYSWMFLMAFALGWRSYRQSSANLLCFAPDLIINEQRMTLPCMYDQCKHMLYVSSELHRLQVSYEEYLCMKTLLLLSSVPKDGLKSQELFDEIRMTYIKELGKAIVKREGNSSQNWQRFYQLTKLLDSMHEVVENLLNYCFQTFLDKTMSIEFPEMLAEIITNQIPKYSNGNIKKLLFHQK
Summary of the method: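 Steps: seed GR-bla HeLa cells, incubate 4 h at 37 C/5% CO2; pin-transfer DMSO-dissolved compounds; incubate 18 h at 37 C; add LiveBLAzer B/G FRET substrate; after 2 h at room temperature, measure fluorescence.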

[19] = biological target: Glucocorticoid receptor (Homo sapiens) (UniProt P04150); experiment: qHTS assay to identify small molecule antagonists of the glucocorticoid receptor (GR) signaling pathway (AID 720692; active = well fitted inhibition curve with a large enough effect in the signal ratio in the repeat runs, not every such curve was filed as active; the % refers to the signal ratio)
Summary of the method: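 Antagonism was scored as loss of dexamethasone-driven (5 nM final) reporter signal in HeLa cells bearing a glucocorticoid response element–beta-lactamase construct, after 18 h compound exposure at 37 C and 2 h FRET substrate loading.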

[20] = qHTS assay for small molecule disruptors of the mitochondrial membrane potential (AID 720635)
Summary of the method: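 Mitochondrial membrane potential tracked with Mito-MPS dye, red aggregates (ex 540/em 590 nm) against green monomers (ex 490/em 535 nm). Compound treatment 1 hr at 37C, dye 30 min in HepG2.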

Measured: Potency

CC12CCC(CC1)C(C)(C)O2
not listed: [20]
inactive: all other assays above

C=CCc1ccc(O)c(OC)c1
not listed: [18] | [19] | [20]
inactive: all other assays above

CCCCCCCC(=O)OCC(COC(=O)CCCCCCC)OC(=O)CCCCCCC
inactive: all assays above

CS(=O)(=O)OCCCCOS(C)(=O)=O
not listed: [18] | [19] | [20]
inactive: all other assays above

CC(=O)C(=O)O
not listed: [12] | [18] | [19] | [20]
inactive: all other assays above

CCOc1ccc(NC(C)=O)cc1
not listed: [12]
inactive: all other assays above

NC(CO)(CO)CO
not listed: [12]
inactive: all other assays above
